# According to ChEMBL document CHEMBL3988442, “University of Dundee, Small-Polar-MMV Screening Library” (2021):
# For some assays here: Potency and affinity values are given separately.
# Assays:
# Design in all cases: scale not given: direction of the effect not stated beside the values
# [1] = target: Protein translocase subunit SecA (Escherichia coli (strain K12)) (UniProt P10408); experiment: Assay to Identify E. coli SecA ATPase Inhibitors; format: functional; settings: 30 µM
# [2] = target: T1, Ubiquitin-activating enzyme e1, putative (Leishmania donovani (strain BPK282A1)) (UniProt E9BSI1); experiment: Leishmania donovani Ubiquitin Activating Enzyme (LdE1); format: functional; settings: 30 µM
# T1 sequence (whole entry): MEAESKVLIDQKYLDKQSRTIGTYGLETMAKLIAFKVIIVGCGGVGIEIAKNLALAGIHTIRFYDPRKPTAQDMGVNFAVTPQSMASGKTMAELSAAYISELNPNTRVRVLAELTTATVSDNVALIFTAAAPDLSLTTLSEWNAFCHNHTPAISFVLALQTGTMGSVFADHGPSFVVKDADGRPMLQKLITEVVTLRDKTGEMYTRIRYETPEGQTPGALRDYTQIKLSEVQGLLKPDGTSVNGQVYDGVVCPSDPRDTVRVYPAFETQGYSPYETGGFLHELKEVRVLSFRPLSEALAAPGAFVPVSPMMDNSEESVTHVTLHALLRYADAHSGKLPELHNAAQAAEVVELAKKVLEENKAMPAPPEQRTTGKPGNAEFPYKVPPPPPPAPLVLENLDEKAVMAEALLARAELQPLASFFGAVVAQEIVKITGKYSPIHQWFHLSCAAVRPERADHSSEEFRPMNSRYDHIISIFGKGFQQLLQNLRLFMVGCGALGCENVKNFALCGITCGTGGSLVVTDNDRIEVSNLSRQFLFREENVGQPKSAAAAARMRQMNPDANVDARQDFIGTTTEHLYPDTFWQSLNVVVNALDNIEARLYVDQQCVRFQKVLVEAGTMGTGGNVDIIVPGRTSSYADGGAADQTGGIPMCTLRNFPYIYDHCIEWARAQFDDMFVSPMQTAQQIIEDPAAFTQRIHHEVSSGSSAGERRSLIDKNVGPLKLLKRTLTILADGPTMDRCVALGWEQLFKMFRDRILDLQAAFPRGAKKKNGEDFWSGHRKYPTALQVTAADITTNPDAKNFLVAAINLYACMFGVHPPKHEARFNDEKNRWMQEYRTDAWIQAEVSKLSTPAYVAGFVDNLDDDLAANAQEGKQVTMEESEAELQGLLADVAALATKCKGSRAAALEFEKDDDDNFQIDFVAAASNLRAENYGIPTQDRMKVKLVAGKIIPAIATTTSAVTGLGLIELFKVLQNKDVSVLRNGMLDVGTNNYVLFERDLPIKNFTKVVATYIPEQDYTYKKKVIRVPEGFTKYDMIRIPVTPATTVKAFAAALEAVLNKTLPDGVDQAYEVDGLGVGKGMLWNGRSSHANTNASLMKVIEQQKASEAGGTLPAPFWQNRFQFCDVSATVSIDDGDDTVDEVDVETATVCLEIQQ
# [3] = target: AMP-activated protein kinase, AMPK (Homo sapiens) (UniProt P54646+O43741+P54619+Q9UGJ0+Q9Y478+Q13131+Q9UGI9); experiment: AMP-dependent Kinase enzyme assay. An in vitro enzyme assay that detects ADP turnover that is directly proportional to AMPK activity. This uses naive AMPK that is activated during the assay with MK-8722; format: functional; settings: 30 µM
# [4] = target: Sialic acid-binding Ig-like lectin 9 (Homo sapiens) (UniProt Q9Y336); experiment: Hs-Siglec9 ALPHAscreen SOP 20170721; settings: 10 µM
# Trypanosoma cruzi = experiment: Trypanosoma cruzi phosphomannomutase and mannose-1-phosphate guanylyltransferase assay; format: functional; settings: 10 µM
# [5] = target: T2, Arginase-2, mitochondrial (Homo sapiens) (UniProt P78540); experiment: in vitro enzyme assay to detect the production of urea directly proportional to the activity of Arginase II; format: functional; settings: 33.3 µM; also: in the data most compounds retested in dose-response had high values
# T2 sequence (whole entry): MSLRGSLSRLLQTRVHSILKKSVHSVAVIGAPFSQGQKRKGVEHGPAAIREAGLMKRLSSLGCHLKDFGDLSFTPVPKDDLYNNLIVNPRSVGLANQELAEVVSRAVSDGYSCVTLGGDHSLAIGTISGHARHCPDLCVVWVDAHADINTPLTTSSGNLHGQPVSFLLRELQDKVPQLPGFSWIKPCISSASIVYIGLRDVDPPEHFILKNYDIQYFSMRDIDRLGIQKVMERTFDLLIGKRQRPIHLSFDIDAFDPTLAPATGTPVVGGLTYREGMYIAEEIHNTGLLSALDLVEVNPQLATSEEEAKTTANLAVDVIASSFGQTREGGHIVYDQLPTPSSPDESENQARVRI
# [6] = target: T3, Proteasome subunit beta (Trypanosoma cruzi) (UniProt O96673); experiment: Trypanosoma cruzi proteasome chymotrypsin-like activity (TcProtChymo) assay.; also: in the data most compounds retested in dose-response had high values; format: functional; settings: 9.37 µM
# T3 sequence (whole entry): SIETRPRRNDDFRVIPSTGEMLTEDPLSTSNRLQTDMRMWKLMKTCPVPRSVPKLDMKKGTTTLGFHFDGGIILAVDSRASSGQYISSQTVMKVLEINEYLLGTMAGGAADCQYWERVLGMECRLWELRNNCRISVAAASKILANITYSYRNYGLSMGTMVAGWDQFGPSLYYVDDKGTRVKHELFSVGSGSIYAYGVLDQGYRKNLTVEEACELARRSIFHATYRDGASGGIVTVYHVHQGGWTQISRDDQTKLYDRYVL
# Homo sapiens = organism: Homo sapiens; experiment: To identify inhibition of the IFN signalling (Jak-Stat) pathway via expression of an eGFP reporter gene under the control of an IFN-stimulated response element (ISRE) containing MxA promoter.; format: functional; settings: 30 µM
# [7] = target: T4, Tyrosyl-tRNA synthetase, putative (Trypanosoma cruzi (strain CL Brener)) (UniProt Q4DSP6); experiment: Trypanosoma cruzi tyrosyl tRNA synthetase (TcYRS) _High Tyrosine SOP; format: functional; settings: 30 µM; also: in the data most compounds retested in dose-response had high values
# T4 sequence (whole entry): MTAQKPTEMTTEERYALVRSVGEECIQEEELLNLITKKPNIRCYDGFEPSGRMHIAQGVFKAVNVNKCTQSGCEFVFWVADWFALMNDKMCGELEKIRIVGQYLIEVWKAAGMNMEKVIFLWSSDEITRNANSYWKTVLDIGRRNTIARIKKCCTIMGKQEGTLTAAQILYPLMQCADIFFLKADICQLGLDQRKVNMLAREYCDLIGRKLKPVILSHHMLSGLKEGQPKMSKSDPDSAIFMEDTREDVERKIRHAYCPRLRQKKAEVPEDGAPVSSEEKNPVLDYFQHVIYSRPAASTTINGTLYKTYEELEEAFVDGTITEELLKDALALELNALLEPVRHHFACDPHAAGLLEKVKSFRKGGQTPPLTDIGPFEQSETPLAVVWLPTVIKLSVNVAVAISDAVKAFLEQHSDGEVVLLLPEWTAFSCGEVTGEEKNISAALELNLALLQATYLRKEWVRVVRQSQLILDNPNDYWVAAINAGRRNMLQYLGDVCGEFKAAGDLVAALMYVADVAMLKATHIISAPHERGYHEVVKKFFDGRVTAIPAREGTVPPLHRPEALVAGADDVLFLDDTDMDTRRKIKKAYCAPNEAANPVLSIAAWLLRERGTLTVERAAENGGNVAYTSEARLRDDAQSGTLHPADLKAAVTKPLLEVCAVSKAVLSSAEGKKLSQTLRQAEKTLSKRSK
# [8] = target: T4, Tyrosyl-tRNA synthetase, putative (Trypanosoma cruzi (strain CL Brener)); experiment: Trypanosoma cruzi tyrosyl tRNA synthetase (TcYRS) SOP; format: functional; settings: 30 µM
# [9] = target: Chromo domain-containing protein 1 (Saccharomyces cerevisiae (strain ATCC 204508 / S288c) (Baker's yeast)) (UniProt P32657); experiment: ScCHD-1 Enzyme Inhibition Assay; format: functional; settings: 30 µM; also: in the data most compounds retested in dose-response had high values
# Chain of Chromo domain-containing protein 1 (Saccharomyces cerevisiae (strain ATCC 204508 / S288c) (Baker's yeast)) (P32657 whole entry, the tested form may be a part): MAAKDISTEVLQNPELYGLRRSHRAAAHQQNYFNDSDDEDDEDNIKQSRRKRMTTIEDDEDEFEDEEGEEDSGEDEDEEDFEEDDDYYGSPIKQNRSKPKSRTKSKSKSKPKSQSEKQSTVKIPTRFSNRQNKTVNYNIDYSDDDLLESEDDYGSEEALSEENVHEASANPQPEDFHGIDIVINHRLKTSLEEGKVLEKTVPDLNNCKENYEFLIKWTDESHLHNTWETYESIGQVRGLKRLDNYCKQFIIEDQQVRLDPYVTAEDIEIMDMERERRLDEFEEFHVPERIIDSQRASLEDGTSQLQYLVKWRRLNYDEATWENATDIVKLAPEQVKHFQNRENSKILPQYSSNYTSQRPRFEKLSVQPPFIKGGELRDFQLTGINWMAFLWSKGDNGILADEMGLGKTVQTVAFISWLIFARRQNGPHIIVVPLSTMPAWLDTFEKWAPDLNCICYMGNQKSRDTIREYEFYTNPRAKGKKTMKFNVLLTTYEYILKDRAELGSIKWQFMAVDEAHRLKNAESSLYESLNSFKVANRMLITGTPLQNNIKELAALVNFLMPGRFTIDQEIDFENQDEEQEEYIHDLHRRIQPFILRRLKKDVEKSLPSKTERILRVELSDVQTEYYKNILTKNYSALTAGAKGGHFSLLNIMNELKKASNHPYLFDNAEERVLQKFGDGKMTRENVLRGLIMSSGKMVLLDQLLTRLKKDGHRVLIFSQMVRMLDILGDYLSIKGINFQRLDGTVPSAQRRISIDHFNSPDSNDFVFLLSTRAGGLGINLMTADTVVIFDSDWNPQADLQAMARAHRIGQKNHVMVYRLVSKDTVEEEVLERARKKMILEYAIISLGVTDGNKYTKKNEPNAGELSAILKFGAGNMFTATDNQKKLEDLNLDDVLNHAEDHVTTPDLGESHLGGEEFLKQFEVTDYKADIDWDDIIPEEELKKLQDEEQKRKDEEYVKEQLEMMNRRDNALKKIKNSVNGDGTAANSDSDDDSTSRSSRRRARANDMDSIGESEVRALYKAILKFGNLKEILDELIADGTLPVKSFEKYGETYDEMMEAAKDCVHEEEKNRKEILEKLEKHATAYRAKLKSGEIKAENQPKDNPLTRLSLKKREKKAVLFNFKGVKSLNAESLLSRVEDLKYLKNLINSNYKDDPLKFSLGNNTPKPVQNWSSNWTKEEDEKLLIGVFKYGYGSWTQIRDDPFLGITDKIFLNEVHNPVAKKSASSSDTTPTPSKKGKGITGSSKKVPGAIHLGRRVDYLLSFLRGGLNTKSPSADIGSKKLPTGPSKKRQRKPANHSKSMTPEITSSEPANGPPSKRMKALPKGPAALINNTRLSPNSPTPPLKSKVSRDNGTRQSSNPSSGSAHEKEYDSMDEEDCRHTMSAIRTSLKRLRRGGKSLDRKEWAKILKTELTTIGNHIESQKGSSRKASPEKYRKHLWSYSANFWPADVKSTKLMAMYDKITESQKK
# Chain of Sialic acid-binding Ig-like lectin 9 (Homo sapiens) (Q9Y336 whole entry): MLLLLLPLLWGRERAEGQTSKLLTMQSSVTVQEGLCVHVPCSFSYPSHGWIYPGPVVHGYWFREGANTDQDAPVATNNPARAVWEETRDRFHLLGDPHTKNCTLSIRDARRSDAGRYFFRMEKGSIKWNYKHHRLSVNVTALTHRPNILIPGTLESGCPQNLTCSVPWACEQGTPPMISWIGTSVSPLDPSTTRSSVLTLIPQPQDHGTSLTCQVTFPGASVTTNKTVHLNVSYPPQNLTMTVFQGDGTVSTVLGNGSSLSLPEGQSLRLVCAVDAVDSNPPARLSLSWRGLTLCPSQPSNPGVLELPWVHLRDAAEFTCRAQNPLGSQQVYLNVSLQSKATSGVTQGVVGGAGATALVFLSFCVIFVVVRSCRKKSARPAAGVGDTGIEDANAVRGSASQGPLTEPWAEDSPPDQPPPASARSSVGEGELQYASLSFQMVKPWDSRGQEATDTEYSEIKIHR
# Chain of Protein translocase subunit SecA (Escherichia coli (strain K12)) (P10408 whole entry): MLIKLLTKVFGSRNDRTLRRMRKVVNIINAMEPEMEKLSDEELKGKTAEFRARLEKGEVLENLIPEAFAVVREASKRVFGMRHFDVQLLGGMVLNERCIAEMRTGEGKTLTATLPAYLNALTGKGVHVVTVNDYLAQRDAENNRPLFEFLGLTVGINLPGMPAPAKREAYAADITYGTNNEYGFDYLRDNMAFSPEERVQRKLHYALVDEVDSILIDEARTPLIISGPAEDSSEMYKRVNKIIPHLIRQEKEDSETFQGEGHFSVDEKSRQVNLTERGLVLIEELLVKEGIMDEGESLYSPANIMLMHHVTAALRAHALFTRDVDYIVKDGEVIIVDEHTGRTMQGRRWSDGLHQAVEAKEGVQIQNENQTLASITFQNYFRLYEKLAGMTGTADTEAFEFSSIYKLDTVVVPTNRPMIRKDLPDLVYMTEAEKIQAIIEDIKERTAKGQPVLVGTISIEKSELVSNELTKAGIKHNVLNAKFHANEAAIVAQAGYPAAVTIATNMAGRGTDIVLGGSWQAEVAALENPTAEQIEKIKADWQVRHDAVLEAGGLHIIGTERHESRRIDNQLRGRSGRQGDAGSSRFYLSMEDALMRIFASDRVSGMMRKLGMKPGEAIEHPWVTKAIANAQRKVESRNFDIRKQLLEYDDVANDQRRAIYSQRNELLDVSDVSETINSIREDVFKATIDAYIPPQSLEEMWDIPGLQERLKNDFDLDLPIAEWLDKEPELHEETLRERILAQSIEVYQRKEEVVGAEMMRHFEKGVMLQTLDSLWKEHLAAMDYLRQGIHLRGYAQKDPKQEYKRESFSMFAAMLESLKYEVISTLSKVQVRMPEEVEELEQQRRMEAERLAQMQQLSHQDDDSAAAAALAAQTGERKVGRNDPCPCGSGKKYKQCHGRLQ
SMILES,Percent Effect [1] [%],Percent Effect [2] [%],Percent Effect [3] [%],Percent Effect [4] [%],Percent Effect (Trypanosoma cruzi) [%],Percent Effect [5] [%],Percent Effect [6] [%],Percent Effect (Homo sapiens) [%],Percent Effect [7] [%],Percent Effect [8] [%],Percent Effect [9] [%]
CN1CCN(Cc2cnc3n2CCN(Cc2cccs2)C3)CC1,-1.16,21.6,-2.7,-1.5,3.62,2.87,19.7,-1.05,4.32,20.5,-0.68
CN(Cc1ccco1)C[C@H]1OC[C@@H]2CCN(Cc3cccs3)C[C@@H]21,1.17,-2.67,4.12,7.42,-3.28,-50.7,-3.59,-15.4,-1.04,-37.5,-2.22
COCC(=O)N1CCCC1c1cc(Nc2nnc(C)s2)nc(C)n1 (configuration not stated),-7.56,0,-6.16,10.2,7.09,-3.96,-2.38,8.53,4.25,8.97,-5.17
COc1ccc(-c2noc(C(=O)NCCN3CCCCC3)n2)cc1OC,-7.28,14.7,-14.8,5.74,8.25,-18.8,1.85,6.7,3.17,-5.13,-13.9
Cc1cnn(CC(C)NCc2csc(-c3ccco3)n2)c1 (configuration not stated),-3.81,-3.8,10.6,-3.77,-5.44,-3.66,10.1,18.9,11.5,2.53,-23.7
CC(C)CC(=O)N1CCc2nc(N3CCOCC3)nc(NC(C)C)c2C1,-4.18,2.67,12.4,-0.324,-1.57,2.56,2.03,8.78,9.57,14.1,-8.4
Cc1nnc([C@@H]2CC[C@@H]3[C@@H](CCN3S(=O)(=O)c3cccnc3)O2)o1,-6.5,10.8,7.11,-2.36,-1.07,6.05,15.7,-6.25,15.1,12.8,-1.2
C[C@@H]1CN(C(=O)c2ccc(C#N)nc2)CC[C@@]1(O)C1CCOCC1,-2.31,5.41,-1.11,17.6,6.18,10.5,3.45,14.3,5.82,9.76,-1.75
c1nc2c(c(-c3ccsc3)n1)CCN(Cc1ccoc1)CC2,-1.1,-5.41,14.1,-1.76,-2.15,-1.67,5.83,12.5,-6.93,-3.66,-0.614
CC(C)c1nn(C)c(N(C)C)c1CNCCC(=O)NC1CCCC1,-6.71,21.1,-15.3,3.05,10.4,1.08,13.4,-19.1,7.39,23.5,-6.05
CN(Cc1nnc(C2CC2)n1C)C1CCN(Cc2ccon2)C1 (configuration not stated),-1.9,21.6,-11.6,-5.53,-2.17,-10,12.6,7.46,5.42,11.1,-7.81
COC(=O)CNC(=O)CSCc1nc(O)c2cc(C(C)C)sc2n1,0.0478,-6.67,10.7,2.72,-2.95,-9.68,7.58,-3.98,-3.17,5.13,-1.35
Cc1nnc(N2CC[C@H]3C[C@H](C(=O)N4CCOCC4)O[C@H]3C2)s1,-2.55,0,5.32,2.05,0.0978,-0.955,14.6,-19.4,1.08,5.13,1.53
COCCn1ccc2cc(NC(C)=O)ccc21,-8.18,23.7,-9.22,7.23,1.46,-9.47,16.4,-6.07,4.25,10.4,-9.21
CCc1ccc(C(=O)N2CCN(CCS(C)(=O)=O)CC2)o1,-3.79,-5.26,3.96,8.99,-0.752,0.383,4.18,10.7,5.39,7.32,0.21
Cc1[nH]ccc1C(=O)Nc1cccc(CN2CCC(CO)CC2)c1,-3.65,23.7,-7.05,-13.3,0.876,-17.8,8.34,30.6,3.19,13,-9.32
COCCNS(=O)(=O)c1cccc2c1CN(C(=O)c1ccccc1)CC2,-6.17,-4.17,4.56,0.0622,-1.65,-2.21,4.39,34.9,-4.21,-10.3,4.48
CCCc1n[nH]c(C2CN(C(=O)c3cc(F)ccc3OC)CCO2)n1 (configuration not stated),-5.9,7.89,-0.379,3.53,2.33,-2.52,3.3,-17.2,6.4,11.1,-4.7
CC(CNC(=O)c1ccc(Cl)cc1I)N1CCCC1 (configuration not stated),-0.489,-2.7,-6.38,-1.77,7.53,-2.38,27.4,-7.67,6.88,12.2,51.2
O=C(CCC1CC1)N1C[C@@H](CN2CCCC2)[C@@H](CO)C1,-2.75,0,2.73,1.73,-2.46,-8.28,3.49,4.43,2.15,6.17,-2.02
CCC(NC(=O)C1CCN(S(C)(=O)=O)CC1)c1ccc(OC)c(OC)c1 (configuration not stated),-2.12,-2.6,3.25,-1.28,-1.48,-5.52,11.2,-4.52,3.23,1.24,3.51
NC(=O)c1ccc(OCC(=O)N2CCCC(n3cccn3)C2)cc1 (configuration not stated),-3.58,15.6,6.85,2.82,-2.06,1.9,7.2,1.54,7.62,14.1,-7.55
